According to the supplement of paper PMC10338343:
± gives the standard deviation. Over roughly 8,200 sequences, “pre-steady-state target cleavage rate” has its median near 0.024; the highest 2% begin near 1.3. This excerpt belongs to a sample that is enriched for the highest values.

Test system: MIWI (PIWIL1) piRISC loaded with L1MC piRNA (30 nt)
Assay: pre-steady-state target cleavage rate (min^-1); MIWI and MILI are mouse PIWI proteins and EfPiwi is from a freshwater sponge; tags in brackets are library labels; higher = faster piRNA-guided slicing of the target
Details: guide: L1MC piRNA 5'p-UAACUAAAUACUAUGCAAGCUGUAGGUCCU
Method in brief: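 The method was Cleave-'n-Seq, in which uncleaved targets from a transcribed, DNA-blocked target RNA library were sequenced after exposure to active affinity-purified piRISC carrying one synthetic guide, with or without GTSF1 partner protein. Reactions contained 0.1 nM library, 1 nM piRISC and, where present, 500 nM GTSF1 in HEPES–potassium acetate buffer at 33 °C for 0–8 or 0–960 min. Reads were normalised to depth and to weakly complementary targets, three trials were pooled, and k3 was capped at 0.0001 min^-1. The pre-steady-state cleavage rate came from a burst-and-steady-state fit.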

[1] = auxiliary factor: 500 nM mouse GTSF1
[2] = auxiliary factor: none (no GTSF1)

Sequence	pre-steady-state target cleavage rate [1]	pre-steady-state target cleavage rate [2]
UGGAGGUACAGCUUGCAUAGUAUUUUCAAA	0.0674 ± 0.014	0.00316 ± 0.0017
UCGACCUACAGCUCUGCAUAGUAUUUAGUUA	1.32 ± 0.067	0.0476 ± 0.0099
UCCUGCUUCAGCUUGCAUAGUAAUUAGUUA	0.823 ± 0.043	0.0173 ± 0.0042
UGCAGCUACAGCUUGCAUAGUAUUUAGUUA	1.21 ± 0.081	0.0733 ± 0.013
AGGACCUGACAGCUUGCAUAGUAUUUAGUUA	1.17 ± 0.07	0.067 ± 0.011
UCCUCCUACACCUUGCAUAGAAUUUAGUUA	0.341 ± 0.082	0.00682 ± 0.0023
AGGACCUAGCAGCUUGCAUAGUAUUUAGUUA	1.21 ± 0.073	0.0735 ± 0.015
UCCUGGAACAGCUUGCAUAGUAUUUAGUUA [g2:g23:cont:t1A]	1.18 ± 0.034	0.0833 ± 0.014
UCGACCUACAGCAUGCAUUGUAUUUAGUUA	0.944 ± 0.04	0.0101 ± 0.0026
UCCUGCAACAGGUUGCAUAGUAUUUAGUUA	1.11 ± 0.085	0.0208 ± 0.0052
UCCUCGUACAGCUUGCAUAGUAAUUAGUUA	0.952 ± 0.032	0.029 ± 0.007
UCCUGCUUCAGCUUGCAUAGUAUUUAGUAA	0.537 ± 0.036	0.0275 ± 0.0068
UCGACCAACAGCUUCCAUAGUAUUUAGUUA	0.0723 ± 0.016	0.0035 ± 0.0011
AGGACCUACAGCUAGCAUAGUAUUUAGAAA	0.571 ± 0.066	0.00411 ± 0.0025
UCGACGUACACCUUGCAUAGUAUUUAGUUA	1.23 ± 0.026	0.0575 ± 0.0089
UCCAGCAACAGCUUGCAUAGUAUUUAGUUA	1.19 ± 0.049	0.0797 ± 0.014
UCCUGCUACAGCUUGGAAAGUAUUUAGUUA	0.903 ± 0.053	0.00754 ± 0.0024
UCCUGCUACAGGUUGCAUAGUAUUUAGUUA	1.03 ± 0.037	0.0257 ± 0.0052
UCCUCCUACAGCUUAGCAUAGUAUUUAGUUA	1.31 ± 0.054	0.0108 ± 0.0023
UGGACCUACAGCUUGAAUAGUAUUUAGUUA	1.63 ± 0.08	0.0423 ± 0.0078
AGCACCUACAGCUUGCUUAGUAUUUAGUUA	0.978 ± 0.079	0.0389 ± 0.0089
UCCACCUACAGCUUGCAUAGUAUUUAGGUA	0.3 ± 0.054	0.00404 ± 0.0029
UCCUGGAGCAGCUUGCAUAGUAUUUAGUUA	1.13 ± 0.044	0.0692 ± 0.013
UCCUGGAUCAGCAUGCAUAGUAUUUACAAA	0.156 ± 0.034	
UGGACCUACAGCUUACAUAGUAUUUAGUUA	1.53 ± 0.079	0.0508 ± 0.0082
UGGACCUACAGCUUGCAGUAGUAUUUAGUUA	0.00477 ± 0.0038	

Sequence	pre-steady-state target cleavage rate [1]	pre-steady-state target cleavage rate [2]
UCCUGGAUGUCCUUGCAUAGUAUUUAGCUUA	0.0471 ± 0.0091	0.00476 ± 0.0022
UCCUGGAUGUGCUUGCAUAGUAUUUAUGUUA	0.202 ± 0.026	0.0215 ± 0.0052
UCCACCUACAGCUUGCAUAGUAUAAUCAAA	0.327 ± 0.056	
UCCUGCUACAGCUUGGUUAGUAUUUUCAAA	0.00524 ± 0.0039	
AGGACCUUCAGCUUGCAUAGUAUUUAGUAA	1.07 ± 0.079	0.0632 ± 0.012
UCGUGGUACAGCUUGCAUAGUAUUUAGUUA	1.23 ± 0.038	0.0818 ± 0.014
UGGACCUAGAGCUUGCAUAGUAUUUAGAAA	0.296 ± 0.034	0.0101 ± 0.0034
UCCACCUACAGUUUGCAUAGUAUUUAGUUA	0.892 ± 0.072	0.0474 ± 0.0076
UCGACUUACAGCUUGCAUAGUAUUUAGUUA	1.56 ± 0.045	0.0755 ± 0.013
AGGACCUACAGCUUGCAUAGUAUUUAGUUUA	1.27 ± 0.067	0.11 ± 0.019
UCCUGGAACUCCUUGCAUAGUAUUUAGUUA	0.46 ± 0.048	0.00821 ± 0.0033
UGGACCUACAGCUUGCAUAGCAUUUAGUUA	0.379 ± 0.025	0.0275 ± 0.0061
UCGACGAACAGCUUGCAUAGUAUUUAGUUA	1.38 ± 0.049	0.0836 ± 0.015
UCCUGGAACAGCUUGCAUAGUAUAAACAAA	0.18 ± 0.043	
UCCACCAAGAGCUUGCAUAGUAUUUAGUUA	0.884 ± 0.095	0.0363 ± 0.0078
UCCUGGAACAGCUUGCAUAGUAUUUAGAUA	0.406 ± 0.042	0.0172 ± 0.0058
UCCUCCUACAGCUUGCAUGGUAUUUAGUUA	1.66 ± 0.078	0.0582 ± 0.011
UGGACCUACAGCUUGCUUAGUAUAUAGUUA	0.842 ± 0.063	0.0175 ± 0.0052
AGGACUUACAGCUUGCAUAGUAUUUAGUUA	1.39 ± 0.064	0.0831 ± 0.012
UGGACCUACAAGCUUGCAUAGUAUUUAGUUA	1.03 ± 0.058	0.0528 ± 0.0098
UGGACCUACAGCUUGCAUAGUAUUUAGUAA	1.11 ± 0.064	0.0627 ± 0.014
UCCACCUCACAGCUUGCAUAGUAUUUAGUUA	1.06 ± 0.051	0.0701 ± 0.012
UCCUCCAACAGCAUGCAUAGUAUUUAGUUA	1.11 ± 0.051	0.0217 ± 0.0039
UCCACCUACAGCAAGCAUAGUAUUUAGAAA	0.243 ± 0.035	
UCCUCCUACAGCUUGCAUAGUAUUGUAGUUA	0.282 ± 0.054	0.00959 ± 0.0038
UCCUGGAACAGCUUCCAUAGUAUUAAGUUA	0.0095 ± 0.0047	

Sequence	pre-steady-state target cleavage rate [1]	pre-steady-state target cleavage rate [2]
UCCUGGAUGUGCUUGGAUACUAUUUAGUUA	0.031 ± 0.011	0.0033 ± 0.0029
UGGACCUACAGCUUGCAUAGAAUUUACAAA	0.29 ± 0.062	
UCCACCUACAGCUUGCAUAGUAAAUAGUUA	0.426 ± 0.039	0.00722 ± 0.0018
UCCUGGAACAGCUUGCAUAGUUAUUAGUUA	0.113 ± 0.015	0.015 ± 0.0044
AGGACCUCACAGCUUGCAUAGUAUUUAGUUA	1.28 ± 0.064	0.102 ± 0.017
UCCUGCUACAGCUUGCAUAGUAUUUAGUUUA	1.17 ± 0.077	0.0574 ± 0.012
ACGACCUACAGCUUGCAUAGUAUUUAGAUA	0.62 ± 0.044	0.0521 ± 0.011
AGGACCUCCAGCUUGCAUAGUAUUUAGUUA	1.22 ± 0.048	0.0926 ± 0.018
UGGUGCUACAGCUUGCAUAGUAUUUAGUUA	0.988 ± 0.079	0.0764 ± 0.017
ACGACCUACAGCAUGCAUAGUAUUUAGUUA	1.43 ± 0.053	0.082 ± 0.021
AGGACCUACACCUUGCAUAGUAUUUAGUUA	1.17 ± 0.037	0.0855 ± 0.015
UCCUCCUACAGCUUGCAUACUAUUUAGAUA	0.0831 ± 0.015	0.0075 ± 0.0022
UCGACCAACAGCUUGGAUAGUAUUUAGUUA	1.67 ± 0.045	0.0693 ± 0.011
UGGACCUACAGCAUGCUUAGUAUUUAGUUA	0.877 ± 0.056	0.0147 ± 0.0037
UCCAGGAACAGCUUGCAUAGUAUUUAGUAA	0.57 ± 0.047	0.0391 ± 0.0081
UGGACCUACACCUUGCAUAGUAUAUAGUUA	0.523 ± 0.041	0.0327 ± 0.007
UCCUGCUACAGCUUGCAAACUAUUUAGUUA	0.363 ± 0.027	0.00719 ± 0.0031
UCCUGCAACAGCAUGCAUAGUAUUUAGUUA	1.36 ± 0.087	0.0331 ± 0.0088
AGGACCUACCGCUUGCAUAGUAUUUAGUUA	1.43 ± 0.082	0.0866 ± 0.017
UCCACCUACAGCUUGGAUAGUAUUUAGUUA	1.44 ± 0.056	0.0469 ± 0.0082
UCGACCAACAGCUUGCAUAGUAUUUAGUUA	1.62 ± 0.054	0.0825 ± 0.014
UCCUGGAUCAGCUUGCAUAGUCUUUAGUUA	0.841 ± 0.035	0.0552 ± 0.012
UCGACCUACACCUUGGAUAGUAUUUAGUUA	0.854 ± 0.076	0.0364 ± 0.0044
UCCACCACAGCUUGCAUAGUAUUUAGUUA	0.992 ± 0.035	0.0505 ± 0.0088
UCCACCAACAGCUUGCAUAGUAUUUAGUAA	0.644 ± 0.039	0.0342 ± 0.0071
